The experiment concerns the target AMP-activated protein kinase, AMPK (Homo sapiens) (UniProt P54646+O43741+P54619+Q9UGJ0+Q9Y478+Q13131+Q9UGI9). The experiment in a line: AMP-dependent Kinase enzyme assay. An in vitro enzyme assay that detects ADP turnover that is directly proportional to AMPK activity. This uses naive AMPK that is activated during the assay with MK-8722. It counts as functional. Conditions: 30 µM. More on the design: scale not given: direction of the effect not stated beside the values.

`C[C@@H]1CN(Cc2cn(C)nc2-c2ccccc2F)C[C@H](C)O1`: the Percent Effect came to 19.5%.

On to `Cc1cc(CN2CCC(c3cc(Cc4ccccc4)n[nH]3)CC2)[nH]n1`, for which the Percent Effect is -6.49%.

As for `O=C(O)C1(O)CCN(c2ccc3cccc(Cl)c3n2)CC1`, the Percent Effect worked out at 13.6%.

Turning to `CCCC(=O)NC1CCCN(c2nc3ccccc3cc2CO)C1` (stereo not given), the Percent Effect was found to be 6.66%.

For `Cc1nc(C)n(CC2CCCN2c2ncnc3sc(C)c(C)c23)n1` (stereo not given), the Percent Effect is -3.96%.

Consider `CC(C(=O)NCCc1ccc2c(c1)OCCO2)n1cncn1` (stereo not given), for which the Percent Effect was -6.97%.

For `COc1cc2c(cc1CNCc1cccnc1OC)OC(C)C2` (stereo not given), the Percent Effect was 0.485%.

Consider `CCN1CCC(CC(=O)NCCc2nc(N)cc(O)n2)CC1`, for which the Percent Effect was determined as 0.153%.

Turning to `Cc1cc(NC(C)c2n[nH]c(C)n2)n2nc(C)c(C)c2n1` (stereo not given), the Percent Effect worked out at 20.5%.

In the case of `O=C(NCc1cc(-c2ccccc2)no1)NC1CCCCNC1=O` (stereo not given), the Percent Effect is -4.86%.

In the case of `Cn1ccnc1CN1CCN(Cc2cc(-c3ccccc3)no2)CC1`, the Percent Effect was -2.31%.

For `CN1CCOC(CNC(=O)CCCc2ccccc2)C1` (stereo not given), the Percent Effect was -9.04%.

On to `CS(=O)(=O)N1CC[C@]2(O)CCN(c3ccnc(N)n3)C[C@@H]2C1`, for which the Percent Effect is -13.7%.

Take `CCN(C(=O)CN1CCCN(c2nc(C)ns2)CC1)C1CC1`: the Percent Effect stood at 5.97%.

Consider `CCCC1COCCN1Cc1ccc(S(=O)(=O)NC)cc1` (stereo not given), for which the Percent Effect worked out at 0.167%.

Take `CNC(=O)Cc1ccccc1NC(=O)N[C@H]1c2ccccc2C[C@H]1O`: the Percent Effect was 0.934%.

Take `Cc1c(C(=O)N2CCCN(S(C)(=O)=O)CC2)cnn1C`: the Percent Effect turned out to be 10.1%.

As to `CO[C@@H]1CCC[C@@H](NC(=O)c2cccc(F)c2)[C@H]1O`, the Percent Effect was found to be 10.3%.

`Cc1oc(-c2ccco2)nc1CN1CCc2cncnc2C1`: the Percent Effect was -10.6%.

In the case of `CN1C[C@@H]2CC[C@H](C1)N(Cc1ccccc1OCCN1CCOCC1)C2`, the Percent Effect was -106%.

In the case of `CC(C)(C)CC(NC(=O)N1CCC(C(N)=O)CC1)C(F)(F)F` (stereo not given), the Percent Effect was -1.73%.

Consider `Cc1ccccc1NC(=O)CCNC(=O)c1ccoc1`, for which the Percent Effect is -10.8%.

`Cn1c(CO)nnc1SCc1c(F)cccc1Br`: the Percent Effect came to 2.62%.

As to `Cc1ccsc1C(=O)NCc1ccnc(C2CCCOC2)n1` (stereo not given), the Percent Effect stood at 11.8%.

For the compound `NC(=O)COc1ccc(CN2CC[C@@]3(O)CCCC[C@H]3C2)cc1Cl`, the Percent Effect came to 3.71%.

Consider `CS(=O)(=O)NCCN1CCSCC1c1ccc(Cl)cc1` (stereo not given), for which the Percent Effect was 1.33%.

For the compound `Cc1noc(CN(C)c2nc(-c3ccco3)nc3c2CCN(C)CC3)n1`, the Percent Effect came to 3.37%.

On to `CCN(CC)S(=O)(=O)c1cc(Br)ccc1OC`, for which the Percent Effect was -4.57%.

As to `CCOc1cc(NC(=O)N2CCOC3(CCC3)C2)ccc1C`, the Percent Effect was -1.23%.

Consider `O=C(CNC1(CCO)CCOCC1)Nc1ccc(F)cc1F`, for which the Percent Effect was -0.128%.

With `CCCc1nnc(N2CCC(N3CCCCCC3)CC2)o1`, the Percent Effect was -2.81%.

On to `Cc1nc(NC(=O)C(C)N(C)Cc2ccc3c(c2)OCO3)sc1C` (stereo not given), for which the Percent Effect came to 6%.

Consider `Cc1cnn(CC2CCN(CC(O)Cn3cccn3)CC2)c1` (stereo not given), for which the Percent Effect is 11.8%.

For `CC(C)OCCCNC(=O)CN1CCN(c2nccs2)C(C)C1` (stereo not given), the Percent Effect was found to be 13.6%.

Consider `Cc1ccnc(C2CCN(CCCOc3ccccc3F)C2)n1` (stereo not given), for which the Percent Effect is 6.41%.

In the case of `COc1ccc(S(=O)(=O)C2CCN(C(=O)c3cc(C)cs3)CC2)cc1`, the Percent Effect was 2.13%.

For the compound `O=C(CCC1CCCN(C(=O)CCN2CCCCO2)C1)N1CCCC1` (stereo not given), the Percent Effect is -2.7%.

With `CC(C)C(C(=O)O)c1cccc(Cl)c1` (stereo not given), the Percent Effect was -3.52%.

For `CCc1ncc(CN2CCOC(Cc3cccc(F)c3)C2)cn1` (stereo not given), the Percent Effect was found to be 6.71%.

`CC(C)NC(=O)c1nc(Cn2c(C(F)F)nc3ccccc32)no1`: the Percent Effect is 12.9%.

For `Cc1nc2c(c(N[C@H](C(N)=O)C(C)C)n1)Cc1ccccc1OC2`, the Percent Effect was -25.7%.

In the case of `COc1cc(COCC2CCN(Cc3ccccn3)CC2)cc(OC)c1`, the Percent Effect is -0.77%.

With `O=C(CC1CCCC1)NCCS(=O)(=O)N1CCN(c2ccccn2)CC1`, the Percent Effect was -2.11%.

On to `CCN(CC1CCCO1)C(=O)NCCNC(=O)c1ccccc1F` (stereo not given), for which the Percent Effect was found to be 1.37%.

`O=S(=O)(NCc1cn2ccccc2n1)N1CCOCC1`: the Percent Effect amounted to 9.32%.

For `CCSc1cc(C(=O)N(Cc2cnn(C)c2)C(C)C)ccn1`, the Percent Effect amounted to 1.44%.

Take `Cc1cc(NCCc2cnccn2)nc(-c2ccccc2O)n1`: the Percent Effect was determined as 19.4%.

Turning to `COc1ccc(Br)cc1S(=O)(=O)N(C)Cc1ccc(N(C)C)cc1`, the Percent Effect is -1.52%.

Consider `CS(=O)(=O)CC1(CNc2c(C#N)cnc3ccc(Cl)cc23)CC1`, for which the Percent Effect amounted to 5.05%.

`O=C(NCCC1CN(C2CCCC2)CCO1)c1cc(=O)[nH]c(=O)[nH]1` (stereo not given): the Percent Effect was -0.888%.

Consider `Cc1cc(C)nc(NC2CCN(CCOC(C)C)CC2)n1`, for which the Percent Effect came to 7.53%.

`COc1ccc(CCC(=O)N2CCN(c3nc(C)ns3)CC2)cc1`: the Percent Effect was -3.26%.

As to `COC(=O)C(NC(=O)c1cc(C)ccc1C)c1cccnc1` (stereo not given), the Percent Effect was determined as 1.93%.

With `CCc1cccc(OCCCN(C)C(=O)CN2CCNC2=O)c1`, the Percent Effect came out at 5.57%.

As for `Cc1cc(C2CCCN(CC(=O)N3CCCc4ccccc43)C2)n[nH]1` (stereo not given), the Percent Effect is -5.06%.

(Values after ChEMBL document CHEMBL3988442, “University of Dundee, Small-Polar-MMV Screening Library” (2021).)
